Test results reported in PubChem BioAssay (NCATS).
Records with an inconclusive call do not appear. Activity calls are given as the source filed them. Unless noted, calls follow the shape of the dose curve; as a rule, active = well fitted curve in the direction sought with a large enough effect; inconclusive = small, poorly fitted or top-dose-only effect, or another doubt; inactive = no such curve, though single readings can be large; an effect the other way counts as inactive or inconclusive.

Legend:
[1] = molecular target: Cytochrome P450 1A2 (Homo sapiens) (UniProt P05177); experiment: p450-cyp1a2 (AID 410; calls by dose curve; also: potency is read from the fitted curve at half-maximal effect)
Chain of Cytochrome P450 1A2 (Homo sapiens) (P05177 whole entry, looked up): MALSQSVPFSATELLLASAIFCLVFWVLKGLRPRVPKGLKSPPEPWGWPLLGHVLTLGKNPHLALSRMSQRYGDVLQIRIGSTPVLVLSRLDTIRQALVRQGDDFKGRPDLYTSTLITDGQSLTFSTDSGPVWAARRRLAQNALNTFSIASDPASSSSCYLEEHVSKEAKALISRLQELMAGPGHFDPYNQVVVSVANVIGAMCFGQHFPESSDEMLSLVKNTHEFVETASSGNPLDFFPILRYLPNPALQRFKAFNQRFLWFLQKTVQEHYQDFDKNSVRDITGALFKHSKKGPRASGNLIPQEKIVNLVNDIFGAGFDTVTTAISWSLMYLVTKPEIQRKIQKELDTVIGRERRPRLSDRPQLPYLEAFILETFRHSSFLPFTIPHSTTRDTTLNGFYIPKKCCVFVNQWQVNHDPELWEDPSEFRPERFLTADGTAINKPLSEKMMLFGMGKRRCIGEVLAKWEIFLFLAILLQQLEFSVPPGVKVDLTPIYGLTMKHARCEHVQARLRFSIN
Outline: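 O-Demethylation of luciferin 6' methyl ether by human CYP1A2 is monitored as luciferase luminescence. Substrate sits at Km (100uM); enzyme is 20nM. Values are scaled to 57 uM furafylline as maximal inhibition.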

[2] = molecular target: Glucocorticoid receptor (Homo sapiens) (UniProt P04150); experiment: GR-EFC Redistribution (AID 451; calls by dose curve; also: potency is read from the fitted curve at half-maximal effect); conditions: CHO-K1 GR-EFC translocation, beta-gal luminescence, 2 h
Chain of Glucocorticoid receptor (Homo sapiens) (P04150 whole entry, looked up, the tested form may be a part): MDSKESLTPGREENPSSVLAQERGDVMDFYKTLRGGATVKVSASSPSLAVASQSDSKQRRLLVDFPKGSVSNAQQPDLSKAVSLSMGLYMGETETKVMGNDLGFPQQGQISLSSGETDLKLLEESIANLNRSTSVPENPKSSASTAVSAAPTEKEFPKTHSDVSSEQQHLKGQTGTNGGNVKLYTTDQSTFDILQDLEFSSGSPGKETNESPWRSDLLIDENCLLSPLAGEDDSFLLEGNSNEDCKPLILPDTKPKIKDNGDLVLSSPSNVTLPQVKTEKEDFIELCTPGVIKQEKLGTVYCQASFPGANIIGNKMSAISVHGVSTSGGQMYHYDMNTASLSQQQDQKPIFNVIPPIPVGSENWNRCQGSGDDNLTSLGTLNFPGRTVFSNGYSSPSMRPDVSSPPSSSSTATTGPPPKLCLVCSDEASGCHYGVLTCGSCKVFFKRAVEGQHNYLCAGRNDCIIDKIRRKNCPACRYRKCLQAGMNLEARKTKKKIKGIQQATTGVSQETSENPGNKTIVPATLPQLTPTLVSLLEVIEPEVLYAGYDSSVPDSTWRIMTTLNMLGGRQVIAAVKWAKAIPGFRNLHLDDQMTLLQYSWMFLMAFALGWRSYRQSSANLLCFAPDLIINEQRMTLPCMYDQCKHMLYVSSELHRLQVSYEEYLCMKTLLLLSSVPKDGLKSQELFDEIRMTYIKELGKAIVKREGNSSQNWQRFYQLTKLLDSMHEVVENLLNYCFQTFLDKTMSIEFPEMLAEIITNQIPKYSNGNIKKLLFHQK
Outline: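 CHO-K1 cells stably expressing nuclear-localized β-gal enzyme acceptor and GR fused C-terminally to the enzyme donor fragment; ligand-driven nuclear translocation restores β-gal by complementation. Compounds titrated up to 46 uM final, 2 h at 37 °C; luminescence read.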

[3] = molecular target: Mitogen-activated protein kinase 10 (Mus musculus) (UniProt Q61831); experiment: JNK3 AlphaScreen Assay (AID 530; active = well fitted curve in either direction with a large enough effect, not every such curve was filed as active;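 also: kinase came from lysate of stimulated human HepG2 cells; signal reports phosphorylation of biotinylated GST-cJun 1-79 at Ser73 with 10 µM ATP; % is scaled to controls: 0 for no effect and ±100 for the full control effect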)
Outline: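 Phosphorylation of biotinylated GST-cJun(1-79) at Ser73 is measured by AlphaScreen proximity luminescence. Enzyme is JNK3 in HepG2 lysates activated with interleukin-1beta and tumor necrosis factor alpha; ATP is 10 uM final.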

[4] = molecular target: Cytochrome P450 3A4 (Homo sapiens) (UniProt P08684); experiment: qHTS Assay for Activators of Cytochrome P450 3A4 (AID 885); also: nearly all actives have a fitted effect of over 65% in size
Chain of Cytochrome P450 3A4 (Homo sapiens) (P08684 whole entry, looked up): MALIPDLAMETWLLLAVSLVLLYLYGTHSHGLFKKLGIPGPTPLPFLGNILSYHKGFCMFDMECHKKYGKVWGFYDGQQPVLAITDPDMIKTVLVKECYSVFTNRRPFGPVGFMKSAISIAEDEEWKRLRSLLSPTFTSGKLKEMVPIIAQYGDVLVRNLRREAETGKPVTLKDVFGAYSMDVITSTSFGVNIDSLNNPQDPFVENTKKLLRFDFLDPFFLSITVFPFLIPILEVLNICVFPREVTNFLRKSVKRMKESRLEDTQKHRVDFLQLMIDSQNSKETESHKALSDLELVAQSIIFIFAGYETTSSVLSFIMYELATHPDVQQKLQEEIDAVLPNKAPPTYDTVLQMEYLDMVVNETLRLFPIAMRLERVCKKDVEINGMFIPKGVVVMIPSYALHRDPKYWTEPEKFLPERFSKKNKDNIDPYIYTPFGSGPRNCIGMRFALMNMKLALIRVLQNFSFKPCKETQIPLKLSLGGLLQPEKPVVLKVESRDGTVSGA
Outline: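 Luminescent readout of luciferin formed from 25 uM Luciferin-PPXE (KM level) by 20 nM CYP3A4 in 200 mM KPO4, with 60 min NADPH-driven reaction at room temperature after 10 min compound exposure. Ketoconazole (57 uM) defined 100% inhibition.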

[5] = Confirmation and Secondary Assay for Modulators of Hemoglobin Beta Chain Splicing at IVS2 654 locus (AID 910);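 also: per-well total GFP intensity by laser scanning cytometry after 2-day treatment; % of control where 0% means no effect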
Outline: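 HeLa cells stably carrying EGFP interrupted by mutant beta-globin IVS2-654 intron (CMV-driven) were treated with compound for 2 days at 37C; corrected splicing was scored as total peak GFP intensity per well (488 nm excitation, 500-520 nm emission).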

[6] = Confirmation and Secondary Assay for Modulators of Hemoglobin Beta Chain Splicing at IVS2 705 locus (AID 930);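 also: HeLa cells stably expressing the EGFP-705 splicing reporter; GFP fluorescence per well restored by corrected splicing of the IVS2-705 intron in EGFP; % of control where 0% means no effect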
Outline: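 Splice-correction reporter: EGFP cDNA split by beta-globin intron 2 bearing the 705 mutation, stably in HeLa. Compound incubation 2 days, 37C; fluorescent objects 5-250 µm summed per well.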

[7] = qHTS Assay for Lipid Storage Modulators (AID 1519; calls by dose curve); conditions: Drosophila S3 cells, BODIPY lipid droplet/cell ratio, laser cytometry, cells loaded with oleic acid; for activity change, negative = inhibition: at 57.5 µM (top of the series)
Outline: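 Cells seeded at 5,000 per well were treated with compounds over a concentration series and loaded with oleic acid (400 uM, as added). Lipid droplet fluorescence (488 nm excitation, 500-530 nm channel) was read by laser-scanning cytometry and normalized to 20 uM Triacsin C.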

[8] = molecular target: Ubiquitin carboxyl-terminal hydrolase 1 (Homo sapiens) (UniProt O94782); experiment: Inhibitors of USP1/UAF1: Pilot qHTS (AID 504865);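 also: rhodamine fluorescence freed from ubiquitin-rhodamine substrate followed over time; top concentration of the series differs between compounds; % is scaled to controls: 0 for no effect and ±100 for the full control effect; nearly all actives have a fitted effect of over 35% in size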
Chain of Ubiquitin carboxyl-terminal hydrolase 1 (Homo sapiens) (O94782 whole entry, looked up): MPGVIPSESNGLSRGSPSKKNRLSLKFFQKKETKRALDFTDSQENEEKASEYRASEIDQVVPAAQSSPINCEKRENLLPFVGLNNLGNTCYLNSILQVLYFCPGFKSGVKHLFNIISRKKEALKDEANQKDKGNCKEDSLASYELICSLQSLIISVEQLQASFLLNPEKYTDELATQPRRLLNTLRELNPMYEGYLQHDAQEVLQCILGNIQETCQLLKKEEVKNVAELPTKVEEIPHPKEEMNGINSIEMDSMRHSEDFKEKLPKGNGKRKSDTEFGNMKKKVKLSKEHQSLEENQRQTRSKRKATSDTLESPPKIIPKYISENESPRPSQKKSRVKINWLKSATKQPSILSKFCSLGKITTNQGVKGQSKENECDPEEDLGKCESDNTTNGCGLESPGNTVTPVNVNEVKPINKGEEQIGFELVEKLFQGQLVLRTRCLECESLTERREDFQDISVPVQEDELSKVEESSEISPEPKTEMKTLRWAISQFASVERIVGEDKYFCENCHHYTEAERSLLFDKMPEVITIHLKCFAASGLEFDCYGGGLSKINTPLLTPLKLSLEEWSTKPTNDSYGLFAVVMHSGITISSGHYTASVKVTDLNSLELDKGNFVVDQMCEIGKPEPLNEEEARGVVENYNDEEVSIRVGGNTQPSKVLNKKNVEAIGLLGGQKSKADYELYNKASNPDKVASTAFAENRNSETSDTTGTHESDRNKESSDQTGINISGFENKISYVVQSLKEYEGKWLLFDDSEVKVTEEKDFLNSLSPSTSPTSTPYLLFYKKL
Outline: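 USP1/UAF1 complex at 1 nM preincubated 15 min at room temperature with compound, then Ub-Rho substrate added at 150 nM final. Fluorescence (480/540 nm) read kinetically in 50 mM HEPES pH 7.8, 0.5 mM EDTA, 1 mM TCEP, 0.1 mg/ml BSA, 0.01% Tween-20.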

[9] = molecular target: Calcium and integrin-binding protein 1 (Homo sapiens) (UniProt Q99828); experiment: Primary qHTS for Identification of Calcium Integrin Binding Protein 1 (CIB1) Competitor (AID 1508620);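 also: GST tagged CIB1 binding a fluorescein labelled alphaIIb integrin peptide tracer; top concentration of the series differs between compounds; % is scaled to controls: 0 for no effect and ±100 for the full control effect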
Chain of Calcium and integrin-binding protein 1 (Homo sapiens) (Q99828 whole entry, looked up): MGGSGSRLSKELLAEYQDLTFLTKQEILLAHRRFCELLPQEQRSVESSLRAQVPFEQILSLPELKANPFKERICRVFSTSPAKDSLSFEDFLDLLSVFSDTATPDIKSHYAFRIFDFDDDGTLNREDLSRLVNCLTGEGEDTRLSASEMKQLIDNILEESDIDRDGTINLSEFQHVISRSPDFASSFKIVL
Outline: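 Fluorescence polarization competition: CIB1-GST (1 uM final) preincubated with compound 15 min at room temperature, then FITC-labeled alphaIIb peptide (100 nM final) added for another 15 min. Polarization read at Ex 480/Em 540.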

[10] = Primary qHTS for small molecule stabilizers of the endoplasmic reticulum resident proteome: Secreted ER Calcium Modulated Protein (SERCaMP) assay (AID 1508630); also: % is scaled to controls: 0 for no effect and ±100 for the full control effect
Outline: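 The SH-SY5Y reporter protocol was run at 3 concentrations up to 38.3 uM (primary) or 11 concentrations (follow-up): 16 h compound, 100 nM thapsigargin for 4 h, then extracellular luciferase luminescence.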

[11] = molecular target: Lysosomal acid glucosylceramidase (Homo sapiens) (UniProt P04062); experiment: Glucocerebrosidase-p2 (AID 348; in the data active = potency below about 10 µM; also: potency is read from the fitted curve at half-maximal effect); conditions: purified GBA, blue fluorogenic substrate, 40 min
Chain of Lysosomal acid glucosylceramidase (Homo sapiens) (P04062 whole entry, looked up): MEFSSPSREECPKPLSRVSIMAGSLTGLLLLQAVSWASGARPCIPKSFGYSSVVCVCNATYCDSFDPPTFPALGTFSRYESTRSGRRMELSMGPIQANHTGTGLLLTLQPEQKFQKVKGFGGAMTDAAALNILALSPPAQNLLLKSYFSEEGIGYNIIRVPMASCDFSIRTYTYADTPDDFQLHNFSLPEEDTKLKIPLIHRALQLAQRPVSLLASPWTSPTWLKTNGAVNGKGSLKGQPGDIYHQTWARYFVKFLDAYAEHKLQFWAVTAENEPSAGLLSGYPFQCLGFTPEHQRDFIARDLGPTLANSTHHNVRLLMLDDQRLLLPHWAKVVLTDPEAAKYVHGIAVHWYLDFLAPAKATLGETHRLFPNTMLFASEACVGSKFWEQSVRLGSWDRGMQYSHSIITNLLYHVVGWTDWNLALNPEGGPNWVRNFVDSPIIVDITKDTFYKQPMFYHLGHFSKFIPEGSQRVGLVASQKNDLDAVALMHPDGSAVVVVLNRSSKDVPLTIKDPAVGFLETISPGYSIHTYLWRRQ
Outline: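 Normal human glucocerebrosidase (0.2 nM) with blue fluorogenic substrate (80 uM final) in citrate/phosphate pH 5.9 with 10mM sodium taurocholate, 0.01% tween-20; 40 min RT, NaOH/glycine stop; fluorescence Ex 365/Em 440; AC50 from a titration from 0.6 nM upwards.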

[12] = Stat Signaling Pathway (AID 446; active = well fitted curve in either direction with a large enough effect, not every such curve was filed as active;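 also: ME-180 cervical cancer cells given 40 pM IL-6 alongside compound; SIE-controlled beta-lactamase reporter measured as 460/530 nm FRET emission ratio; % is scaled to controls: 0 for no effect and ±100 for the full control effect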); conditions: ME-180 (cervical carcinoma) SIE beta-lactamase reporter, IL-6 stimulated, 5 h; at 7.69 µM (top of the series) unless noted
Outline: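 FRET read-out (405 nm excitation, 460/530 nm emission) of a beta-lactamase reporter under a STAT-inducible element in ME-180 cervical carcinoma cells. Cells with compound receive 40 pM IL-6 for 5 h. Values are normalised to AC90 stimulation and AC90 JAK-inhibitor controls.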

[13] = molecular target: Glucocorticoid receptor (Homo sapiens) (UniProt P04150); experiment: GR-GFP Redistribution (AID 450;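 active = compounds whose dose series gives a full or clear partial fitted curve of increased nuclear translocation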; also: potency is read from the fitted curve at half-maximal effect); conditions: U2OS GR-GFP nuclear translocation, laser cytometry, 2 h
[14] = molecular target: Cytochrome P450 2C9 (Homo sapiens) (UniProt P11712); experiment: qHTS Assay for Inhibitors and Substrates of Cytochrome P450 2C9 (AID 883); also: potency is read from the fitted curve at half-maximal effect; nearly all actives have a fitted effect of over 60% in size
Chain of Cytochrome P450 2C9 (Homo sapiens) (P11712 whole entry, looked up): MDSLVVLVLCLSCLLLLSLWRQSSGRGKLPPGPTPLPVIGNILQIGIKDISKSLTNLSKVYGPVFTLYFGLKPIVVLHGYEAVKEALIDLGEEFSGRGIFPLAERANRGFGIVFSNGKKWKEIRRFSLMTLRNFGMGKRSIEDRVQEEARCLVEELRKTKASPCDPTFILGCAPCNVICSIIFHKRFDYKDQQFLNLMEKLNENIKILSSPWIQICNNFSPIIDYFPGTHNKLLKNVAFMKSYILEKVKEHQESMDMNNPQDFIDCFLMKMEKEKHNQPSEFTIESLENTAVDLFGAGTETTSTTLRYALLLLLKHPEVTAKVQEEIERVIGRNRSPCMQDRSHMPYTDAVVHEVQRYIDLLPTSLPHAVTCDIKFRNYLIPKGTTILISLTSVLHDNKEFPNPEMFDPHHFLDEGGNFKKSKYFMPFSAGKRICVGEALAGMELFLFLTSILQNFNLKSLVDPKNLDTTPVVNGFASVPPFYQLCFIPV
Outline: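 A luminogenic readout tracked human CYP2C9 (10nM) converting deoxyluciferin (100uM, at KM) in 25mM KPO4 during 60 min at 37C with regenerated NADPH. Values normalized to 57uM sulphaphenazole as complete inhibition.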

[15] = molecular target: Cytochrome P450 3A4 (Homo sapiens) (UniProt P08684); experiment: qHTS Assay for Inhibitors and Substrates of Cytochrome P450 3A4 (AID 884); also: potency is read from the fitted curve at half-maximal effect; nearly all actives have a fitted effect of over 50% in size
Outline: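 Luminescent readout of luciferin produced by CYP3A4 (20 nM) dealkylation of Luciferin-PPXE, 25 uM (its KM). NADPH-driven reaction ran 60 min at RT after 10 min compound preincubation; data scaled to 57 uM ketoconazole as 100% inhibition.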

[16] = molecular target: Cytochrome P450 2D6 (Homo sapiens) (UniProt P10635); experiment: qHTS Assay for Inhibitors and Substrates of Cytochrome P450 2D6 (AID 891); also: potency is read from the fitted curve at half-maximal effect; nearly all actives have a fitted effect of over 60% in size
Outline: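 Luminescent read-out of luciferin formed by 5 nM human CYP2D6 demethylating 30 uM Luciferin-ME EGE (Km level) over 60 min at room temperature after NADPH regeneration addition. Data normalized to full inhibition by 1.43 uM quinidine.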

[17] = molecular target: Cytochrome P450 2C19 (Homo sapiens) (UniProt P33261); experiment: qHTS Assay for Inhibitors and Substrates of Cytochrome P450 2C19 (AID 899); also: potency is read from the fitted curve at half-maximal effect; nearly all actives have a fitted effect of over 60% in size
Chain of Cytochrome P450 2C19 (Homo sapiens) (P33261 whole entry, looked up): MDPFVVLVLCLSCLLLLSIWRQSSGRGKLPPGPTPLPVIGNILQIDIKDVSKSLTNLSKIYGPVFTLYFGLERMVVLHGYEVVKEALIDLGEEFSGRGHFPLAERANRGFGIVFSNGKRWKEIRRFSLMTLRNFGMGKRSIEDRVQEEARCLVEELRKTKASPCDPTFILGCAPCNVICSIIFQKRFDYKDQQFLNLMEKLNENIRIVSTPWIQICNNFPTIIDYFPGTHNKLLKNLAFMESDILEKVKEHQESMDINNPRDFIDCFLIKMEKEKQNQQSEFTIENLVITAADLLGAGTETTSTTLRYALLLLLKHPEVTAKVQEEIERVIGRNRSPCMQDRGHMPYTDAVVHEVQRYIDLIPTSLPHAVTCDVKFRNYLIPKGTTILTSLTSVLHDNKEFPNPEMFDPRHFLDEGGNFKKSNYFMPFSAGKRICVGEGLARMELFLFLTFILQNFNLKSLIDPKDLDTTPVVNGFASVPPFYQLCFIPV
Outline: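 NADPH-dependent conversion of Luciferin-H EGE (10uM, at KM) by 5nM enzyme in 50mM KPO4, 60 min at 37C following 10 min compound preincubation. Stopped with luciferin detection buffer; luminescence read after 20 min.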

[18] = NFAT Signaling Pathway (AID 444; active = well fitted curve in either direction with a large enough effect, not every such curve was filed as active); conditions: Jurkat NFAT-bla M1, carbachol, beta-lactamase ratio, 5 h; at 7.69 µM (top of the series) unless noted
Outline: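 Jurkat cells carrying an NFAT-driven β-lactamase reporter and co-transfected muscarinic M1 receptor were treated with compound plus carbachol (1 uM final, an EC50 level) for 5 h at 37 °C. CCF4 loading followed for 1 h at RT; 460/530 nm ratio gave %activity.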

[19] = molecular target: 3',5'-cyclic-AMP phosphodiesterase 4B (Homo sapiens) (UniProt Q07343); experiment: qHTS Assay for Inhibitors of PDE-IV (AID 607; active = well fitted activation curve with a large enough effect in the main read-out, with a control signal flat, not every such curve was filed as active; also: % of control where 0% means no effect)
Outline: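 Cell-based read-out of cAMP via a modified cyclic nucleotide-gated channel and membrane potential dye (535/590 nm) in HEK293 cells expressing PDE4 endogenously. Compounds tested up to 22.9 uM final; 100 uM RO 20-1724 reference.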

[20] = molecular target: Dual specificity protein kinase CLK4 (Homo sapiens) (UniProt Q9HAZ1); experiment: qHTS Assay for Inhibitors of CDC-like Kinase 4 (Kinase-Glo Assay) (AID 1770); also: potency is read from the fitted curve at half-maximal effect; nearly all actives have a fitted effect of over 65% in size
Chain of Dual specificity protein kinase CLK4 (Homo sapiens) (Q9HAZ1 whole entry, looked up): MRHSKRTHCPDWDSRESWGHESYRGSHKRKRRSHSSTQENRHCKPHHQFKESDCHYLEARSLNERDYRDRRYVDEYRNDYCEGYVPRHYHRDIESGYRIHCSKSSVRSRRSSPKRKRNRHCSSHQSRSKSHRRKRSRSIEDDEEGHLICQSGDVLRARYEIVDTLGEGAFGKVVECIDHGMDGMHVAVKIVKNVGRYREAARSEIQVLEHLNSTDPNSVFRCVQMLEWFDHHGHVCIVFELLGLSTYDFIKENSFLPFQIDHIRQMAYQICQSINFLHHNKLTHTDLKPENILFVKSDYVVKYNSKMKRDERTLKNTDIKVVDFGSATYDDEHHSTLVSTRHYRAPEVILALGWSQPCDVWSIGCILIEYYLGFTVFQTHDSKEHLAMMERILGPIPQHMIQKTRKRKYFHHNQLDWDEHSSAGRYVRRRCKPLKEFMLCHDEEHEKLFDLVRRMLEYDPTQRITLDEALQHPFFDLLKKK
Outline: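 25 nM Clk4 with 100 uM RS repeat peptide and 1 uM ATP (final) in Tris pH7.5, 10 mM MgCl2, 4.5 h at room temperature. Remaining ATP measured by Kinase-Glo luciferase luminescence.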

[21] = molecular target: Dual specificity protein kinase CLK4 (Homo sapiens) (UniProt Q9HAZ1); experiment: qHTS Assay for Inhibitors of CDC-like Kinase 4 (ADP-Glo Assay) (AID 1771); also: potency is read from the fitted curve at half-maximal effect; nearly all actives have a fitted effect of over 70% in size
Outline: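 Compounds are pin-transferred onto substrate mix (100 uM RS peptide, 1 uM ATP), then 25 nM Clk4 is added. After 1 hr at room temperature, ADP-Glo reagent runs 45 min, detection reagent 30 min, then luminescence is read.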

[22] = molecular target: Dual specificity protein kinase CLK4 (Homo sapiens) (UniProt Q9HAZ1); experiment: qHTS Assay for Inhibitors of CDC-like Kinase 4 (ADP-FP Assay) (AID 1795); also: potency is read from the fitted curve at half-maximal effect; nearly all actives have a fitted effect of over 60% in size
Outline: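 Recombinant Clk4 (6.25 nM) phosphorylated 100 uM RS repeat peptide with 1 uM ATP in 25 mM Tris pH 7.5, 10 mM MgCl2, 0.5 mM EGTA, 2.5 mM DTT, 0.01% Triton X-100 for 1 h. ADP was detected by Transcreener ADP2 competitive fluorescence polarization after 30 min at room temperature.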

[23] = measured here: cell count channel max response
[24] = measured here: lipid channel max response

Cc1cccc(CNc2ncnc3ccc(-c4cccnc4)cc23)c1
-4.88%: max response [7, 24]
-7.82%: max response [7, 23]
inactive: Potency [2] > 46000 nM | outcome [3] | Potency [4] | outcome [5] | outcome [6] | activity change, negative = inhibition [7] 2.99% | Potency [8] | Potency [9] | Potency [10]
active: Potency [1] 316 nM

Cc1cccc(CNc2ncnc3ccc(-c4ccc5c(c4)OCO5)cc23)c1
inactive: Potency [11] > 11400 nM | activity, negative = inhibition [12] -13.6% | Potency [13] > 46000 nM | Potency [2] > 46000 nM | outcome [3] | Potency [4] | outcome [5] | activity change, negative = inhibition [7] 5.85% | Potency [9] | Potency [10]
active: Potency [1] 501 nM | Potency [14] 316 nM | Potency [15] 2000 nM | Potency [16] 501 nM | Potency [17] 5010 nM
-5.17%: max response [7, 23]
-0.18%: max response [7, 24]

COc1cccc(-c2ccc3ncnc(NCc4cccnc4)c3c2)c1
inactive: Potency [11] > 11400 nM | activity change, negative = inhibition [18] 9.62% | Potency [13] > 46000 nM | Potency [2] > 46000 nM | outcome [3] | Potency [19] | Potency [4] | Potency [8] | Potency [9] | Potency [10]
active: Potency [1] 251 nM | Potency [17] 12.6 nM | Potency [20] 2820 nM | Potency [21] 2820 nM | Potency [22] 1580 nM
